# Experimental data reported in PubChem BioAssay (NCI).
# About 83,000 compounds went through this panel and 20% of them were active in at least one assay; those are over-represented in the sample as a whole.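 Interpretation: 100, growth as untreated; towards 0, rising growth inhibition; 0, no net growth; 0 to -100, cell death. Compounds scoring below 10 were considered active.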 Values without a mark were called inactive. Calls of active or inactive are those of the source.
# Tested on: BT-549 breast
# Assay: NCI-60 one-dose screen, 48 h (100 = growth as untreated, 0 = no growth, -100 = all killed)
# Settings: 10 µM unless noted
row,SMILES,growth
1,COc1ccc(C(=O)c2cc(OC)c(OC)c(OC)c2OC)cc1O,39.8%
2,O=C(CN1CCN(c2cc3c(cc2F)c(=O)c(C(=O)N/N=C/c2ccccc2O)cn3C2CC2)CC1)N/N=C\c1ccccc1O,45.5%
3,O=c1[nH]c2ccc(Br)cc2c2c1C(c1ccc(Cl)cc1)c1c(ncn3nc(-c4ccco4)nc13)O2 (centres undefined),76.9%
4,Cc1cc(N/N=C/c2nc(-c3ccccc3)oc2C)c2cc(Br)ccc2n1,93.4%
5,C=CCSc1n[nH]c(-c2cccs2)n1,99.5%
6,COC1=C(OC)C(=O)C(CCCCCCCCCC[P+](c2ccccc2)(c2ccccc2)c2ccccc2)=C(C)C1=O,-78.9% (active)
7,COc1ccc(C(=O)N2NC(=O)/C(=C/c3ccc(F)cc3)N=C2c2ccccc2)cc1,83%
8,C/C=C/C1=CN2C(=O)c3cc(OC4OC(C)C(NC)C(C)(O)C4O)c(C)cc3N=C[C@@H]2C1 (some centres undefined),-41.2% (active)
9,Cc1ccc2[nH]c(=O)c3c(c2c1)Oc1ncn2nc(-c4ccco4)nc2c1C3c1ccc(Cl)cc1 (centres undefined),91.4%
10,CCCCCCCCCCCCCCCCCCNC(=O)[C@H]1CSC(c2cccs2)N1 (some centres undefined),-77.4% (active)
11,FC(F)(F)c1ccccc1-c1cn2c(ccc3ccccc32)n1,80.8%
12,CCn1c2ccccc2c2cc(NC(=O)Nc3ccc([N+](=O)[O-])cc3C)ccc21,79.2%
13,CCOC(=O)c1cc(C(=O)c2cc(OC)c(OC)c(OC)c2)n2c1ccc1ccccc12,66.9%
14,O=C1c2ccccc2-c2ccccc2C1(Cl)Cl,-84% (active)
15,O=c1ccn(C2CC(O)C(O)C(CO)O2)c(=O)[nH]1 (centres undefined),114%
16,COC(OC)c1ccccc1,92.4%
17,O=C1CCCCC1(c1ccccc1)c1ccccc1,114%
18,C=C1C(=O)O[C@H]2[C@H]1CC/C(Cn1cc(-c3cccc(Cl)c3)nn1)=C\CC[C@@]1(C)O[C@@H]21,-49.5% (active)
19,CCOC(=O)c1ccc(NC(=O)N2CC(C)OC(C)C2)cc1 (centres undefined),97.8%
20,Cc1ccc(S(=O)(=O)NCCNc2nccc(-c3c(-c4cccc(N)c4)nc4sccn34)n2)cc1,87.5%

row,SMILES,growth
1,CN1C=CN(Cc2ccc(-c3ccccn3)nc2)[CH-]1.CN1C=CN(Cc2ccc(-c3ccccn3)nc2)[CH-]1.[Au+3],31.1%
2,CCC(C)/C(=C\C#N)NCCCN/C(=C/C#N)C(C)CC (centres undefined),105%
3,O=C(O)C1CCCN1 (centres undefined),120%
4,C=C[C@@H]1C[C@@H]2Cc3c(C)cc(C)cc3N1O2,112%
5,Cc1c(C(=N)C(C#N)C#N)c(=N)oc2c1ccc1ccccc12,73.9%
6,COc1cc2c(=O)n(C3CCCCCC3)c3c4cc[nH]c4ncc3c2cc1OC,52.3%
7,COc1cc(/C=C/C(=O)c2c(C)nc3ccccc3c2C)ccc1OCCCCOc1cc2c(cc1OC)C(=O)N1CCC[C@H]1C=N2,-64.8% (active)
8,CCOC(=O)c1c(NS(=O)(=O)c2ccc(C)cc2)sc2c1CCC1(C2)OCCO1,93.8%
9,C=C(C)[C@@H]1C[C@@H]2Cc3cc(Cl)ccc3N1O2,99.6%
10,Nc1ncnc2c1c(-c1ccc(Oc3ccccc3)cc1)nn2C[C@@H]1SSC[C@@H]1O,83%
11,CCOc1cc2c(Cl)ncnc2c(OCC)c1OCC,75.1%
12,Fc1ccc(Nc2ncnc3ccc(-c4cnc5[nH]ccc5c4)cc23)cc1Cl,20.3%
13,COc1ccc(C2CC(c3ccc(OC)cc3OC)=NN2c2ccc(S(N)(=O)=O)cc2)cc1 (centres undefined),76.7%
14,CC(C)c1ccc2occ(C=C3C(=O)NC(=O)NC3=O)c(=O)c2c1,92.4%
15,COc1ccc(C(=O)N2NC(=O)/C(=C/c3cn(-c4ccccc4)nc3-c3ccccc3)N=C2c2ccccc2)cc1,106%
16,COc1cc(NC(=O)SC2=NCCS2)cc(OC)c1,95.4%
17,O=C1/C(=C/c2ccc([N+](=O)[O-])cc2)CN(C(=O)CCN2CCC(=NO)CC2)C/C1=C\c1ccc([N+](=O)[O-])cc1,-40.7% (active)
18,CN1CCN(Cc2ccc(NC(=O)c3cncc(C#Cc4cnc(N)c5cnccc45)c3)cc2C(F)(F)F)CC1,27.4%
19,COc1cccc(/C=C2\Oc3cc(OCCCN4CCCC4)ccc3C2=O)c1,92.6%
